Data published in PMC7862700, “An all-to-all approach to the identification of sequence-specific readers for epigenetic DNA modifications on cytosine”.

Tests used:
Experiment in all cases: DAPPL (digital affinity profiling via proximity ligation, sequencing); 10 mM Tris-HCl pH 7.5, 50 mM NaCl, 1 mM DTT, 4% glycerol, room temperature, 30 min; GST-TFs on glutathione beads, 16-mer random dsDNA library, 0.1% formaldehyde crosslink after washing; high values mean tight binding
[1] = biological target: T1, FEV (Homo sapiens, UniProt Q99581 1-238); details: protein: recombinant; tags: N-terminal GST; dsDNA, one strand shown
T1 sequence: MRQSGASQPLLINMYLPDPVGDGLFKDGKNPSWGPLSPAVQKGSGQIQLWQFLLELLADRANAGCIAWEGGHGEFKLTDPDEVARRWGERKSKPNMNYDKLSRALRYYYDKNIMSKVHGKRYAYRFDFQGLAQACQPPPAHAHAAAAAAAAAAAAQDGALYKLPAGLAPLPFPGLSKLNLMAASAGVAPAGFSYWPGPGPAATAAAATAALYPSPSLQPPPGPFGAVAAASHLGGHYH
Procedure, shortened: (§1)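 In yeast, human transcription factors were expressed with a GST fusion, then pulled down on glutathione beads and given DNA barcodes. Pooled with a tag-only sample, they were exposed to 200 nmole of a 16-mer random double-stranded DNA library (Tris/NaCl/DTT/glycerol buffer, room temperature, 30 min), washed, crosslinked with 0.1% formaldehyde, proximity-ligated using BsaI/T4 ligase for 1 h at 37 °C, PCR-amplified and read on an Illumina NextSeq500. Each hexamer's frequency of reads for a factor, divided by the matching frequency for the tag-only sample, gives the binding signal.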

[2] = biological target: ETV5 (Homo sapiens, UniProt P41161 1-510); details: protein: recombinant; tags: N-terminal GST; dsDNA, one strand shown
ETV5, sequence (P41161 whole entry): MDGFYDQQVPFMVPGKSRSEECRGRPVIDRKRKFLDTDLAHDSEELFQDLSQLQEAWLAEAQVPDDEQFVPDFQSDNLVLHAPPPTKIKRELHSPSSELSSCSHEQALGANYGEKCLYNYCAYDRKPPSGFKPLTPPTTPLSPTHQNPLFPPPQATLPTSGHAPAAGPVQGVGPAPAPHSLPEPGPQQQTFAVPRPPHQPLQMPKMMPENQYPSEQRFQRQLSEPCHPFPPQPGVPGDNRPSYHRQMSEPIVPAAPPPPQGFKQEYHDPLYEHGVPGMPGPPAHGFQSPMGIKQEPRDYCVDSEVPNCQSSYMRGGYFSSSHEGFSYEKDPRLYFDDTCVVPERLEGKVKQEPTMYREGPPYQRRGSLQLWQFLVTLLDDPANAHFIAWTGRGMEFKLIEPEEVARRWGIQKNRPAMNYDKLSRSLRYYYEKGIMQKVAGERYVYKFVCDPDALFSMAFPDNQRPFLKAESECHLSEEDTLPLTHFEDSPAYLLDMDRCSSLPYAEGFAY
Procedure, shortened: as §1

[3] = biological target: HSF1 (Homo sapiens, UniProt Q00613 1-529); details: protein: recombinant; tags: N-terminal GST; chain copies: 3; dsDNA, one strand shown
HSF1, sequence (Q00613 whole entry): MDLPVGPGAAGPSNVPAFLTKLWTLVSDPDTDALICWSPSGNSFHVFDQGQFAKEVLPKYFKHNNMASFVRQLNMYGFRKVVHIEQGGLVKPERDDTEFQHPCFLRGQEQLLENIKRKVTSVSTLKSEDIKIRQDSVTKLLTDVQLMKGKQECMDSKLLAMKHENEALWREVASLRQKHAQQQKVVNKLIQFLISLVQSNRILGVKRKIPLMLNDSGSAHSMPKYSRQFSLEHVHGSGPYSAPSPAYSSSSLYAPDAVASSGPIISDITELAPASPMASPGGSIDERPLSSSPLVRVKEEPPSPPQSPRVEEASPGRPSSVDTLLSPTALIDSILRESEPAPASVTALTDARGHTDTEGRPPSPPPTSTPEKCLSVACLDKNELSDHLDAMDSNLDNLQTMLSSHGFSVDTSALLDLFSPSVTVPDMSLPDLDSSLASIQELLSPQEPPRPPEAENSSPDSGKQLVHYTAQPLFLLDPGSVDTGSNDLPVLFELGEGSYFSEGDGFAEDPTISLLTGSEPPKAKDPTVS
Procedure, shortened: as §1

[4] = biological target: T2, SPIC (Homo sapiens, UniProt Q8N5J4 1-248); details: protein: recombinant; tags: N-terminal GST; dsDNA, one strand shown
T2 sequence: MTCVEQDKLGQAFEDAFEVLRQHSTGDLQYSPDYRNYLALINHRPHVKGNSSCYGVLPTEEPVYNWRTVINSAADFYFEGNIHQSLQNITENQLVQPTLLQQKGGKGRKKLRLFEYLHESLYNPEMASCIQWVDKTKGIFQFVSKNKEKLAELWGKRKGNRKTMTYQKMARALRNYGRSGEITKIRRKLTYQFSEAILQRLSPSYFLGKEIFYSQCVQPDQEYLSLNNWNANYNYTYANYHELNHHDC
Procedure, shortened: as §1

[5] = biological target: ELF4 (Homo sapiens, UniProt Q99607 1-663); details: protein: recombinant; tags: N-terminal GST; dsDNA, one strand shown
ELF4, sequence (Q99607 whole entry): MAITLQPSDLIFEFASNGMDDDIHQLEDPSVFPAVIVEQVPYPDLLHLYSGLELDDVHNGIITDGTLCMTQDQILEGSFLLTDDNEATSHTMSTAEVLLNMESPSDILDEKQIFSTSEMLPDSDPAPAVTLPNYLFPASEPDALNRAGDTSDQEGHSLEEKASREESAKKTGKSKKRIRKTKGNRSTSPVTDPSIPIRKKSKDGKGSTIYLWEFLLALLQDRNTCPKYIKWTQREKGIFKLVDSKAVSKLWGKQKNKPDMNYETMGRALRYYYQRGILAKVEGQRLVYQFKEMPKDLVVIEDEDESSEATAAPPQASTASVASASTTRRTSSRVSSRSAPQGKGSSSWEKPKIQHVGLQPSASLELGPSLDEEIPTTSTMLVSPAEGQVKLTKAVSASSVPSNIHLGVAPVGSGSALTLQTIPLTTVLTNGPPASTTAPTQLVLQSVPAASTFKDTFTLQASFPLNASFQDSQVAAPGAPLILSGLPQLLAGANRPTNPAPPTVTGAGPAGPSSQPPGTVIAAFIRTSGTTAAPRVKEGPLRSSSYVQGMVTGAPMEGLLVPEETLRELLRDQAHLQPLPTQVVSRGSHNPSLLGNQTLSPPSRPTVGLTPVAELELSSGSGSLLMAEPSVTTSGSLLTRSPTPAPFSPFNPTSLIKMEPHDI
Procedure, shortened: as §1

[6] = biological target: T3, ELK4 (Homo sapiens, UniProt P28324-2 1-405); details: protein: recombinant; tags: N-terminal GST; dsDNA, one strand shown
T3 sequence: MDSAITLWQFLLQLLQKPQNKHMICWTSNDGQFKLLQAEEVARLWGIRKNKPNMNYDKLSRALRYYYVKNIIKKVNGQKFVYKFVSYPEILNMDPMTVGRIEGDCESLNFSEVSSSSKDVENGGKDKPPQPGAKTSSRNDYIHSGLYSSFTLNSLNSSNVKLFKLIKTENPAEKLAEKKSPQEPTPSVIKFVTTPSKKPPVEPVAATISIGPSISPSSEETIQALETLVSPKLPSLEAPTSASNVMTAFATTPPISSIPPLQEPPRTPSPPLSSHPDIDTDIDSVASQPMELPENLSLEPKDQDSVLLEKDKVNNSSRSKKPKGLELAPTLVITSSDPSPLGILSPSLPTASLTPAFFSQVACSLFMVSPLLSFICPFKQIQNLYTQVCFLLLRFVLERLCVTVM
Procedure, shortened: as §1

[7] = biological target: T4, ETV2 (Homo sapiens, UniProt O00321 1-342); details: protein: recombinant; tags: N-terminal GST; dsDNA, one strand shown
T4 sequence: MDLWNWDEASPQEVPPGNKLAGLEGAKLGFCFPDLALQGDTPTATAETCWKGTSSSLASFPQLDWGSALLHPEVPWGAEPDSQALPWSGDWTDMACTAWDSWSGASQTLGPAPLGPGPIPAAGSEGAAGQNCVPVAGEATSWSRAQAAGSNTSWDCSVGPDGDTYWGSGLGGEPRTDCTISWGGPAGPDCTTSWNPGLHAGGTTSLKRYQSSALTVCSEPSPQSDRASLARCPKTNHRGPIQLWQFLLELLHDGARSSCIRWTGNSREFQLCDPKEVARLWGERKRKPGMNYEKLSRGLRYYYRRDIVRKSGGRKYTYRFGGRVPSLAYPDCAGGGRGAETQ
Procedure, shortened: as §1

[8] = biological target: T5, ELF3 (Homo sapiens, UniProt P78545 1-371); details: protein: recombinant; tags: N-terminal GST; dsDNA, one strand shown
T5 sequence: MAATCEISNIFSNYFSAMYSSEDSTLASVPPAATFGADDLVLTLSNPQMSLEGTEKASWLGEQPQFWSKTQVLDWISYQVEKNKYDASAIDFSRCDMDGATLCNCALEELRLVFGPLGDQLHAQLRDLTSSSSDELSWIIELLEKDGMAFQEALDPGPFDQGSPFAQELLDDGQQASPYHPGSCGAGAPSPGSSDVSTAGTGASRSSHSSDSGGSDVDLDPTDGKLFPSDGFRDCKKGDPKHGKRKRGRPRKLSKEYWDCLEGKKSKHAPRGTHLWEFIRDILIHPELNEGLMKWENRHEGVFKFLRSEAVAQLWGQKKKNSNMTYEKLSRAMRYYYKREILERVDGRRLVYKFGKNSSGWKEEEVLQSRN
Procedure, shortened: as §1

[9] = biological target: CRX (Homo sapiens, UniProt O43186 1-299); details: protein: recombinant; tags: N-terminal GST; dsDNA, one strand shown
CRX, sequence (O43186 whole entry): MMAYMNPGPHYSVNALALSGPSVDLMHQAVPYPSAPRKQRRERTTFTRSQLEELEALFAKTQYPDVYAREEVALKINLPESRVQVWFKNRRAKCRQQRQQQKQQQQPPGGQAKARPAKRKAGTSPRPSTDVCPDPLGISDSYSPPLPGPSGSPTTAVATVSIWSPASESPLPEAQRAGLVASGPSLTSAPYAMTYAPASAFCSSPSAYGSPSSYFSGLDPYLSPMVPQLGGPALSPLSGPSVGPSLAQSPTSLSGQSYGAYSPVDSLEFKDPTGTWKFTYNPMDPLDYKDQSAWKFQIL
Procedure, shortened: as §1

[10] = biological target: ETV1 (Homo sapiens, UniProt P50549 1-477); details: protein: recombinant; tags: N-terminal GST; dsDNA, one strand shown
ETV1, sequence (P50549 whole entry): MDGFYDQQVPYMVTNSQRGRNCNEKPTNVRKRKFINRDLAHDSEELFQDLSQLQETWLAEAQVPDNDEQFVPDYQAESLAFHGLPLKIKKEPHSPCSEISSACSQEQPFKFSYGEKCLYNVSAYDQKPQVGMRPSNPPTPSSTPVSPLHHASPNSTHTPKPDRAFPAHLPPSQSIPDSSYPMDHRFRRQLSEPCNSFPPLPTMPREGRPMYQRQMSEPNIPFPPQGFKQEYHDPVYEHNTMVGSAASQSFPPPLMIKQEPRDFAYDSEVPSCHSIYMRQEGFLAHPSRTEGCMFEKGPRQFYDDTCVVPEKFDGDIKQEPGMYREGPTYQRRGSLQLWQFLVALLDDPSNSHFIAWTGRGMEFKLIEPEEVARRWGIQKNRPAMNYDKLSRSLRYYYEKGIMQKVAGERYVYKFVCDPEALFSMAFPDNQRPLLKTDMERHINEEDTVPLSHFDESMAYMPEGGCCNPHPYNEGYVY
Procedure, shortened: as §1

[11] = biological target: T6, ERF (Homo sapiens, UniProt P50548 1-548); details: protein: recombinant; tags: N-terminal GST; dsDNA, one strand shown
T6 sequence: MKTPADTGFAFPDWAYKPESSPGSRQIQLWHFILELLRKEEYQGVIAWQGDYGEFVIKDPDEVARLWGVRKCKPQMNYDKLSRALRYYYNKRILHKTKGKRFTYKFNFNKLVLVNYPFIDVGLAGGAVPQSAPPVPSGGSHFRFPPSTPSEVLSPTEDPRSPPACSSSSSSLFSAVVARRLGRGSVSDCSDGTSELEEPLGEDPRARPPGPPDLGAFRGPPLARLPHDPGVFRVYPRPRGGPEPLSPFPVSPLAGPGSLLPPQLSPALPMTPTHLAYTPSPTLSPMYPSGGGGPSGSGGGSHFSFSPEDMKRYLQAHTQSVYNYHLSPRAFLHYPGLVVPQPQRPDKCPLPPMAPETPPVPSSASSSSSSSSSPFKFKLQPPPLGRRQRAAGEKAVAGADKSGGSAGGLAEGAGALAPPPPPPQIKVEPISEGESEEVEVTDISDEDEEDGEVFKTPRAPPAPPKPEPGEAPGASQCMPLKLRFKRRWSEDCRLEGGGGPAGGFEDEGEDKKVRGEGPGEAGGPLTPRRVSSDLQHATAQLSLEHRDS
Procedure, shortened: as §1

[12] = biological target: T7, ETV3L (Homo sapiens, UniProt Q6ZN32 1-361); details: protein: recombinant; tags: N-terminal GST; dsDNA, one strand shown
T7 sequence: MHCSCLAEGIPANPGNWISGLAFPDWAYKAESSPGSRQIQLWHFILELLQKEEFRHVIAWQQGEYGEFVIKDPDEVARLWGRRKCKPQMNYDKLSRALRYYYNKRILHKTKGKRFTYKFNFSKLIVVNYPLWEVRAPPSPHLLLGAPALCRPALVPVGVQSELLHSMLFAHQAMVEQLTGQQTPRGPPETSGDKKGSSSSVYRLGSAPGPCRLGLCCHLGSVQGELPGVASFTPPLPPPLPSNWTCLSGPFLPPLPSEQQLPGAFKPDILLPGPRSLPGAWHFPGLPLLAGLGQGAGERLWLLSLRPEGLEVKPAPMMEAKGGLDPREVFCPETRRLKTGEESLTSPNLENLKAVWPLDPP
Procedure, shortened: as §1

[13] = biological target: T8, ETS2 (Homo sapiens, UniProt P15036 1-469); details: protein: recombinant; tags: N-terminal GST; dsDNA, one strand shown
T8 sequence: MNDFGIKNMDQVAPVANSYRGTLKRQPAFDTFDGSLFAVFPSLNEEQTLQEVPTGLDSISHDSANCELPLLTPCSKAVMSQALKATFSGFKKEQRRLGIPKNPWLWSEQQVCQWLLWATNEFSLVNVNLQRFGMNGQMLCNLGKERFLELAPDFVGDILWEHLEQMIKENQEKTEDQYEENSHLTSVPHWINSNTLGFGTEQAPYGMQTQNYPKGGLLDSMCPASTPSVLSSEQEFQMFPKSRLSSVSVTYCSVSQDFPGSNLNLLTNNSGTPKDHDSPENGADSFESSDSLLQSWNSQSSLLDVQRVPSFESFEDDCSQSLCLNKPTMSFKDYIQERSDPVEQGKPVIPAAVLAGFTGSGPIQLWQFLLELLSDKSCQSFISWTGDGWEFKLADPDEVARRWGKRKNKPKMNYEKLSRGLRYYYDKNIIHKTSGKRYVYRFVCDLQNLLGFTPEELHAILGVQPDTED
Procedure, shortened: as §1

[14] = biological target: T9, SPDEF (Homo sapiens, UniProt O95238 1-335); details: protein: recombinant; tags: N-terminal GST; dsDNA, one strand shown
T9 sequence: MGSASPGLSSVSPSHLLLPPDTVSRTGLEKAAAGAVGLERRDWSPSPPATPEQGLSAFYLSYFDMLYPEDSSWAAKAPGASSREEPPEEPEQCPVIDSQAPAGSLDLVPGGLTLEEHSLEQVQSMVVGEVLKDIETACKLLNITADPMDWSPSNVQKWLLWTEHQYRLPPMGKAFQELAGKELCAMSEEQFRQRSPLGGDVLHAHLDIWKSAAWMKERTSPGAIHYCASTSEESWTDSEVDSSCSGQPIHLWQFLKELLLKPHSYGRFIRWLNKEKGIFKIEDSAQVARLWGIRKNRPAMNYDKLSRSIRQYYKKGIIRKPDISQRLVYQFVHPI
Procedure, shortened: as §1

[15] = biological target: T10, ETV7 (Homo sapiens, UniProt Q9Y603 1-341); details: protein: recombinant; tags: N-terminal GST; dsDNA, one strand shown
T10 sequence: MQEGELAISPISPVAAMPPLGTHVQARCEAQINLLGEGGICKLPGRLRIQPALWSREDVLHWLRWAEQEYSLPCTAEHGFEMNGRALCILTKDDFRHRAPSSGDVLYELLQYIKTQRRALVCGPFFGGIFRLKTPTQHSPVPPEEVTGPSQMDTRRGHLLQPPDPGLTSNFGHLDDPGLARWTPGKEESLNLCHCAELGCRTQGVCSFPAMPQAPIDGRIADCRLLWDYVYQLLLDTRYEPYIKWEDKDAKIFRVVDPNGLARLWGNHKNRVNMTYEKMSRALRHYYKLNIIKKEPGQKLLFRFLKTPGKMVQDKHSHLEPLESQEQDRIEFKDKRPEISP
Procedure, shortened: as §1

[16] = biological target: T11, ELF5 (Homo sapiens, UniProt Q9UKW6-2 1-255); details: protein: recombinant; tags: N-terminal GST; dsDNA, one strand shown
T11 sequence: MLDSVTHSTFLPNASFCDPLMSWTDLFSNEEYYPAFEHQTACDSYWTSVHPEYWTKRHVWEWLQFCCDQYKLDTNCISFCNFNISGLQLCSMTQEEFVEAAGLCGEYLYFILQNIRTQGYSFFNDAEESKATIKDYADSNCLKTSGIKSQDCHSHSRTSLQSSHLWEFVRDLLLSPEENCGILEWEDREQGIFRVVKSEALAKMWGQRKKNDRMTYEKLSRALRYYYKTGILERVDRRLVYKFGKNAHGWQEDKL
Procedure, shortened: as §1

[17] = biological target: T12, ETV3 (Homo sapiens, UniProt P41162-2 1-143); details: protein: recombinant; tags: N-terminal GST; dsDNA, one strand shown
T12 sequence: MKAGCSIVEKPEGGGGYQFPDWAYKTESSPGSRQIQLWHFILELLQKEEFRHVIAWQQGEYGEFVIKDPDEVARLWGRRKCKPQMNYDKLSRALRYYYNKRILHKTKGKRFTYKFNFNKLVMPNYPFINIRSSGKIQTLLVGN
Procedure, shortened: as §1

[18] = biological target: ETV6 (Homo sapiens, UniProt P41212 1-452); details: protein: recombinant; tags: N-terminal GST; dsDNA, one strand shown
ETV6, sequence (P41212 whole entry): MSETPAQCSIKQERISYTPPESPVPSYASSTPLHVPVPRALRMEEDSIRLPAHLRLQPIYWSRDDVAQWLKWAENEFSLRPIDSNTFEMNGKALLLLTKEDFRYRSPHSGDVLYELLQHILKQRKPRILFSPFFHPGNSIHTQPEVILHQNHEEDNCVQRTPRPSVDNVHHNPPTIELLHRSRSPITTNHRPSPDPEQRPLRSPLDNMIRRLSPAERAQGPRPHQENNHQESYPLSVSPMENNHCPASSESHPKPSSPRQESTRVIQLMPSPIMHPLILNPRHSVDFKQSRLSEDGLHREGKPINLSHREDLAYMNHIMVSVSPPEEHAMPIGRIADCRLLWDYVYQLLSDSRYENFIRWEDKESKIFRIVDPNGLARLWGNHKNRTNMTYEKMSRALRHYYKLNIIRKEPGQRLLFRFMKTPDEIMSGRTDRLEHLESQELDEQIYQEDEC
Procedure, shortened: as §1

Sequence: GCTCAT
- binding signal [1]: 1.2 fold enrichment (6-mer frequency, TF over GST control)
- binding signal [2]: 1.19 fold enrichment (6-mer frequency, TF over GST control)
- binding signal [3]: 1.15 fold enrichment (6-mer frequency, TF over GST control)
- binding signal [4]: 1.32 fold enrichment (6-mer frequency, TF over GST control)
- binding signal [5]: 1.18 fold enrichment (6-mer frequency, TF over GST control)
- binding signal [6]: 1.3 fold enrichment (6-mer frequency, TF over GST control)
- binding signal [7]: 1.39 fold enrichment (6-mer frequency, TF over GST control)
- binding signal [8]: 1.34 fold enrichment (6-mer frequency, TF over GST control)
- binding signal [9]: 1.35 fold enrichment (6-mer frequency, TF over GST control)
- binding signal [10]: 1.22 fold enrichment (6-mer frequency, TF over GST control)
- binding signal [11]: 1.31 fold enrichment (6-mer frequency, TF over GST control)
- binding signal [12]: 1.19 fold enrichment (6-mer frequency, TF over GST control)
- binding signal [13]: 1.26 fold enrichment (6-mer frequency, TF over GST control)
- binding signal [14]: 1.12 fold enrichment (6-mer frequency, TF over GST control)
- binding signal [15]: 1.23 fold enrichment (6-mer frequency, TF over GST control)
- binding signal [16]: 1.19 fold enrichment (6-mer frequency, TF over GST control)
- binding signal [17]: 1.15 fold enrichment (6-mer frequency, TF over GST control)
- binding signal [18]: 1.21 fold enrichment (6-mer frequency, TF over GST control)
